Compound activity (PubChem BioAssay)
HSF1 activator: increases HSF-1 driven luciferase reporter signal. NIH3T3-HGL HSF-1 luciferase reporter, MG132, 8 h; 100% = twice DMSO control signal. activation, % at 9 µM. actives 1.7% (n = 300,000). AID 504408;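 active means mean replicate activation of at least 50% with a set share of replicates each reaching 50%; inconclusive means only one of those two conditions met; inactive means mean below 50% and too few replicates reaching it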;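 further: 0% = median of the neutral control wells and 100% = twice that signal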
HSF1 inhib: HSF1 inhibition; NIH3T3-HGL HSE-luciferase, MG132-induced, luminescence 8 h; active compounds read low; activity change, negative = inhibition, % at 7.5 µM (by protocol); actives 0.77% (n = 300,000);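 active means more than half of replicate wells show activity change below -50%, luminescence cut by over half; inconclusive means some wells, but at most half, below -50%; inactive means no replicate well below -50%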;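 further: luciferase reports HSF-1 transcriptional activity via heat shock element; 0% = median of DMSO wells and -100% = zero luminescence signal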
AHR act: activators of human aryl hydrocarbon receptor; P35869; AHR-responsive luciferase reporter cells, luminescence; activation, % at 5 µM; actives 2.5% (n = 320,000); in the data active means activation above about 47%;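 further: 0% = vehicle wells and 100% = reference agonist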
Target sequence (P35869 whole entry, looked up): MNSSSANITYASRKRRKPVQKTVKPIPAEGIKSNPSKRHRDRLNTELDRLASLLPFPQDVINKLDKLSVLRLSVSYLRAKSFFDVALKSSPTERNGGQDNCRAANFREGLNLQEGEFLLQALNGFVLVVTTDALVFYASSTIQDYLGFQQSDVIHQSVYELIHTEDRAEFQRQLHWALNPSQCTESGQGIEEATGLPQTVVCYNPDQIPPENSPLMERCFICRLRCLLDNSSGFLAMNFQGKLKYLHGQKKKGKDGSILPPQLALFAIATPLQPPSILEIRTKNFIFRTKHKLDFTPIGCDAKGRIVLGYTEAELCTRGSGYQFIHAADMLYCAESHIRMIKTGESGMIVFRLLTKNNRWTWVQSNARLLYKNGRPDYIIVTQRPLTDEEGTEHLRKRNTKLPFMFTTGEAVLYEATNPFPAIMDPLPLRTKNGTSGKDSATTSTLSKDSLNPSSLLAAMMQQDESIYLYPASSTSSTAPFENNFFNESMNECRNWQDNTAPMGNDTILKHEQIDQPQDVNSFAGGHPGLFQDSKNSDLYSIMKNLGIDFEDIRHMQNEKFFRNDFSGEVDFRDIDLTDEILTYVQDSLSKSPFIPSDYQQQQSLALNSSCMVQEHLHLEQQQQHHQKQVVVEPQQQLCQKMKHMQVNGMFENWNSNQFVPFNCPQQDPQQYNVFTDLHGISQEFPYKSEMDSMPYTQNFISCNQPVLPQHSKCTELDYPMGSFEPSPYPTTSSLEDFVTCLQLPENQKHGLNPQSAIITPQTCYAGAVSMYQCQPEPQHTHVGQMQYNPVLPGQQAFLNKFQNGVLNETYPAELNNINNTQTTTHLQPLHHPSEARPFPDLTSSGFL
GAA850 FXN act: increases GAA850 frataxin promoter reporter activity | HEK293 lucGAA850 FXN promoter luciferase reporter, 24 h; percent of 10 µM SAHA response | activation, % at 6 µM | actives 0.56% (n = 360,000);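 active means activation above the average of all compounds screened plus 3 SD, cutoff fixed separately per campaign, cut at about 7.5% in these data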;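 further: 0% = DMSO wells and 100% = 10 µM SAHA wells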
AHR act cf: human AHR activation, confirmation; activation, % at 9 µM; actives 87% (n = 2,300); human cells, AHR-responsive luciferase reporter, luminescence; shares compounds with AHR act; in the data active means activation above about 49%;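 further: HepG2 hepatoma cells carrying a DRE-driven firefly luciferase reporter; 0% = vehicle wells and 100% = reference agonist wells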
PXR counter: activates human PXR in AHR activator counter-screen. cell-based PXR reporter, luciferase luminescence. actives 88% (n = 2,300). activation, % at 11.6 µM. shares compounds with AHR act; in the data active means activation above about 11%;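 further: human hepatoma DPX-2 cells expressing full-length human PXR; 0% = DMSO and 100% = reference agonist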
* hit, by the source's call; ? = inconclusive; nt = no result given. An excerpt weighted towards active compounds, which were near 4.6% of everything screened.

SMILES	HSF1 activator	HSF1 inhib	AHR act	GAA850 FXN act	AHR act cf	PXR counter
CCOC(=O)N1CCN(S(=O)(=O)c2ccc3c(c2)NC(=O)CO3)CC1	nt	nt	nt	-1.9	nt	nt
CC1CCCN(CCC(=O)Nc2ccccc2)C1 (stereo unspecified)	-2.8	-1.9	0.7	0.8	nt	nt
CCCCC1C(=O)N(c2ccccc2)N(c2ccccc2)C1=O	13.1	-9.3	0.6	0.4	nt	nt
O=C(CN1C2=NCCCN2c2ccccc21)c1cccc(Br)c1	2.1	10.9	6.9	0.3	nt	nt
O=c1[nH]c(Cc2ccccc2Cl)nc2ccccc12	0.2	3.5	2.9	-0.2	nt	nt
CC(=O)c1cccc(NC(=S)N2CCc3ccccc32)c1	21.6	9.0	85.8*	3.4	106.9*	60.5*
CCN(CC)C(=O)C1=C(C)N(CCCN2CCCC2=O)C(=O)C(CC(=O)NC2CCCCC2)C1 (stereo unspecified)	nt	nt	nt	0.9	nt	nt
C#Cc1ccc2c(c1)COc1c3ccccc3nn1-2	61.4*	34.5	88.2*	3.5	62.0*	25.0*
COc1ccccc1-c1nc(-c2ccc(Br)o2)no1	46.3	28.7	91.1*	1.3	131.2*	58.5*
Cc1cc(C)cc(N(C(=O)c2nsc(Cl)c2Cl)C(C(=O)NC2CCCC2)c2ccc(O)cc2)c1 (stereo unspecified)	10.2	7.6	-0.1	-4.0	nt	nt
CC(=O)c1cccc(NC(=S)NC(=O)c2ccc(Cl)cc2)c1	41.2	5.6	15.8	5.4	nt	nt
Cc1c(C(=O)NCc2ccccc2CN2CCCC2)oc2ccc(F)cc12	nt	nt	123.9*	-1.0	111.9*	75.9*
COc1cc(OC)cc(-c2nnc(SCC(=O)N3CCCCC3)o2)c1	-1.0	4.6	82.8*	3.0	34.9	71.6*
COc1ccc2c(C)c(C(=O)NCC(C)O)oc2c1OC (stereo unspecified)	14.6	0.3	18.2	0.1	nt	nt
O=C(Nc1ncc(Cc2ccc(SC(F)F)cc2)s1)c1ccccc1	21.2	15.4	37.6	1.9	nt	nt
COc1ccc(-n2ncc3c(=O)n(CC(=O)Nc4ccc(S(=O)(=O)N5CCOCC5)cc4)cnc32)cc1	-2.7	-0.6	-0.9	-0.8	nt	nt
CCCc1cc(NCCCN2CCOCC2)n2c(nc3ccccc32)c1C#N	7.4	-4.1	1.8	-3.7	nt	nt
Oc1c(C(c2ccccc2)N2CCc3ccccc3C2)sc2ncnn12 (stereo unspecified)	-9.1	-2.0	89.2*	1.3	86.2*	39.8*
COc1ccc(/C=N/NC(=O)c2cccc(NC(=O)c3ccc(F)cc3)c2)c(C(=O)O)c1OC	10.8	8.5	105.5*	6.3	93.2*	nt
COC(=O)c1cc(C(=O)CC(C)C)c[nH]1	42.9	22.8	-1.1	0.6	nt	nt
CNC(=O)c1cc(S(=O)(=O)NC2CCCCCC2)ccc1C	1.8	1.1	nt	-1.2	nt	nt
CN(C)c1ccc(/C=N\NC(=O)c2csnn2)cc1	13.7	18.2	110.9*	2.2	54.5*	10.2*
c1ccc2nc3c(nc2c1)[nH]c1ccccc13	nt	26.9	157.8*	6.5	158.4*	13.9*
COc1ccccc1Cc1nc(-c2ccc(Br)o2)no1	27.5	15.2	118.9*	3.5	112.8*	42.9*
Cc1ccc2c(c1)sc1nc(=O)n(-c3cccc(Cl)c3)c(=O)n12	43.5	11.6	1.8	4.4	nt	nt
SMILES	HSF1 activator	HSF1 inhib	AHR act	GAA850 FXN act	AHR act cf	PXR counter
Cc1cnc(NC(=O)c2c(Cl)cnn2C)s1	-15.7	6.6	88.2*	-1.0	93.0*	nt
COc1ccc2sc(-c3ccc(N(C)C)cc3)c(C#CCCO)c2c1	nt	nt	108.8*	5.1	129.1*	19.1*
C(=C\c1nc(N2CCCC2)c2ccccc2n1)/c1ccccc1	32.9	17.7	162.2*	6.1	145.4*	44.6*
Cc1ccc(-c2csc(-c3ccncc3)n2)cc1	19.6	14.0	79.6*	2.7	96.1*	8.0
COc1ccc(CC(N)c2csc(NC(=O)Nc3ccccc3C(C)C)n2)cc1 (stereo unspecified)	nt	nt	nt	-0.4	nt	nt
O=C(Nc1ccc2c(c1)OCO2)c1cccc(S(=O)(=O)N2CCOCC2)c1	-2.2	2.8	111.7*	4.2	90.5*	35.6*
O=C1CCN(Cc2ccccc2)C=C1c1ccc(C(F)(F)F)cc1	nt	nt	108.3*	2.0	101.6*	118.6*
CCOc1ccc(Nc2nc(-c3cccnc3)cs2)cc1	-5.6	4.7	114.6*	2.4	180.9*	14.2*
O=C(NCc1ccc(Cl)cc1)N1CCN(C(=O)c2ccccc2)CC1	nt	nt	nt	-1.6	nt	nt
Cc1ccc(OCCCn2ccnc2)c([N+](=O)[O-])c1	6.2	6.5	37.0	-0.6	nt	nt
O=C(/C=C/c1ccccc1)N1CCN(CCN2C(=O)c3cccc4cccc(c34)C2=O)CC1	3.2	-1.3	102.0*	0.4	83.3*	51.2*
O=S(=O)(c1ccccc1)C1Cc2ccccc2C1Cl (stereo unspecified)	2.3	3.2	4.0	1.8	nt	nt
N/C(=N\OC(=O)c1ccc([N+](=O)[O-])cc1Cl)c1ccccn1	-15.7	-10.4	17.8	-6.8	nt	nt
Cc1nc(NC(=O)c2ccccc2)nc2cc3c(cc12)OCO3	-1.3	9.1	24.7	5.3	nt	nt
O=c1[nH]c(NNC(=S)NCc2ccccc2)nc2c1C1(CCCCC1)Cc1ccccc1-2	27.4	-4.0	-3.1	1.5	nt	nt
C(#Cc1ccc2c(c1)COc1c3ccccc3nn1-2)c1ccccc1	43.2	22.5	23.5	4.2	nt	nt
CCNC(=S)Nc1cccc(NC(=O)c2ccccc2O)c1	4.2	0.2	85.5*	0.5	124.3*	13.7*
Cc1cc2nn(-c3ccc(F)cc3)nc2cc1N	36.5	21.7	109.5*	3.3	122.5*	25.3*
O=C(COc1ccc2ccccc2c1)NNC(=O)Cc1ccccc1	-1.7	-0.3	0.4	1.4	nt	nt
Cc1sc(NC(=O)c2cc(-c3ccc(Cl)cc3)nc3ccccc23)c(C(N)=O)c1C	6.0	-2.1	23.3	1.9	nt	nt
CCC1=NN2C(=N)/C(=C\c3ccc(OCCOc4ccccc4)c(OC)c3)C(=O)N=C2S1	-3.5	2.6	0.4	nt	nt	nt
O=C(CCCN1C(=O)/C(=C/c2ccccc2Cl)SC1=S)NNC(=O)c1ccccc1	-27.1	-25.6	-6.7	-17.3	nt	nt
COC(=O)c1c(-c2cc(OC)cc(OC)c2)sc2ccc(OC)cc12	nt	nt	10.0	2.0	nt	nt
CC12CC(c3ccccc3O1)N(C(=O)c1ccco1)C(=S)N2c1ccccc1 (stereo unspecified)	1.4	-5.5	3.2	3.4	nt	nt
O=C(Nc1ccc(Cl)cc1)N1CCSCC1	-9.8	0.1	-1.7	0.0	nt	nt
SMILES	HSF1 activator	HSF1 inhib	AHR act	GAA850 FXN act	AHR act cf	PXR counter
CCn1c2ccccc2c2cc(NC(=O)N3CCOCC3)ccc21	?	16.6	118.4*	1.6	99.0*	108.7*
CCCCC(=O)Nc1nc(C)c(-c2csc(Nc3cc(OC)ccc3OC)n2)s1	-32.0	-17.6	85.5*	-4.4	81.6*	57.6*
CSCCC(NC(=O)COc1ccccc1)C(=O)NCc1cccs1 (stereo unspecified)	2.1	1.4	3.1	0.9	nt	nt
Cn1ncc(Cl)c1C(=O)Nc1ccc2c(c1)OCO2	-6.2	-4.9	123.2*	2.1	117.0*	13.2*
C(=NN1CCCCCC1)c1ccccc1	nt	nt	nt	-2.0	nt	nt
O=C(CN1CCCC1)Nc1sc2c(c1C(=O)Nc1ccc(Br)cc1)CCC2	-2.8	1.2	79.2*	-0.9	103.6*	52.0*
